These results are taken from the supplement of paper PMC6555819.

What all share (assay): PBM binding z-score (relative to random genomic background probes); higher = stronger binding; sequences stand for … in GC…GCGATTGACAGCGTAGAATGAAGG
In test [1] the test system is FXR:RXRa (NR concentration 270 nM, RXRa partner concentration 90 nM). In outline: (§1)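 Custom Agilent 4×180K protein-binding microarrays carried double-stranded probes. Their 34-nt variable regions held direct-repeat seeds, single-nucleotide variants, half-site ablations and random human genomic background sequences. Arrays were incubated 1 h with ligand-free nuclear receptor dimers in PBS pH 7.4, 2% milk, 0.02% Triton X-100, 1 mM DTT, 0.2 mg/mL BSA and 0.4 mg/ml salmon testes DNA. Antibodies against each partner (one per run) detected binding, and scanned fluorescence was regression-normalized. Binding z-scores use random background probes as reference.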

The test system of test [2] is LXRa:RXRa (NR concentration 270 nM, RXRa partner concentration 90 nM). The method, boiled down: as §1
Test [3] concerns LXRa homodimer (NR concentration 270 nM). The method, boiled down: as §1
Test [4] deals with LXRb:RXRa (NR concentration 270 nM, RXRa partner concentration 90 nM). The method, boiled down: as §1
For test [5], the system named is LXRb homodimer (NR concentration 270 nM). The method, boiled down:
as §1

For test [6], the system named is PPARa:RXRa (NR concentration 270 nM, RXRa partner concentration 90 nM). The method, boiled down:
as §1

In test [7] the test system is PPARg:RXRa (NR concentration 180 nM, RXRa partner concentration 90 nM). The method, boiled down:
as §1

Test [8] deals with PPARg:RXRa 270nM:90nM, anti-RXR (NR concentration 270 nM, RXRa partner concentration 90 nM). In outline: as §1
For test [9], the system named is PPARg:RXRa 30nM:10nM, anti-RXR (NR concentration 30 nM, RXRa partner concentration 10 nM). In outline:
as §1

For test [10], the system named is PPARg:RXRa 90nM:30nM, anti-RXR (NR concentration 90 nM, RXRa partner concentration 30 nM). In outline: as §1
Test [11] has as its system PPARg:RXRa DBDmut IVT, anti-RXR (DBD mutation: RXRa K156A/R161A, NR concentration 270 nM, RXRa partner concentration 90 nM). The method, boiled down:
as §1

Test [12] concerns PPARg:RXRa IVT, anti-PPARg (NR concentration 270 nM, RXRa partner concentration 90 nM). The method, boiled down:
as §1

Test [13] has as its system PPARg DBDmut:RXRa IVT, anti-PPARg (DBD mutation: PPARg1 K132A/R137A, NR concentration 270 nM, RXRa partner concentration 90 nM). In outline: as §1
In test [14] the test system is PPARg DBDmut IVT, anti-PPARg (DBD mutation: PPARg1 K132A/R137A, NR concentration 270 nM). In outline:
as §1

Test [15] concerns PPARg homodimer (NR concentration 180 nM). The method, boiled down:
as §1

Test [16] concerns PXR:RXRa (NR concentration 270 nM, RXRa partner concentration 90 nM). In outline:
as §1

Test [17] has as its system PXR homodimer (NR concentration 270 nM). In outline:
as §1

The subject of test [18] is RARa:RXR (NR concentration 270 nM, RXRa partner concentration 90 nM). The method, boiled down:
as §1

For test [19], the system named is RARa homodimer (NR concentration 270 nM). In outline: as §1
Test [20] concerns RARb:RXRa (NR concentration 270 nM, RXRa partner concentration 90 nM). In outline:
as §1

In the case of CGTCCAAGGTCAAGGTAAGTGAAAGAGACTCGAA, the PBM binding z-score in test [1] was 7.13; in test [2] it was 5.23; in [3] it was 0.112; in [4] it was 3.72; in test [5], 0.343; in test [6] it was 5.58. The PBM binding z-score was found to be 5.26 in [7]; 5.51 in test [8]; 1.81 in [9]; 4.01 in [10]; 3.13 in [11]; 3.85 in test [12]. Also, the PBM binding z-score worked out at 0.749 in test [13]; 0.108 in test [14]; 3.18 in test [15]; 3.52 in test [16]; 0.541 in test [17]; 4.27 in test [18]. Moreover, the PBM binding z-score in test [19] was determined as 1.1; in test [20], 5.3.

As for GCTAGTTGGTCAGTAAAAGGTCACGCACCGGTCG, the PBM binding z-score is 4.11 in [1]; 4.91 in test [2]; 4.69 in [3]; 4.3 in [4]; 0.681 in test [5]; 4.73 in test [6]. Further, the PBM binding z-score in test [7] worked out at 3.18; in [8] it was 5.04; in test [9], 2.52; in [10], 4.78; in test [11] it was 1.6; in [12], 2.94. The PBM binding z-score stood at 1.14 in test [13]; 0.145 in [14]; 5.9 in test [15]; 5.48 in test [16]; 1.28 in [17]; 6.73 in test [18]. Besides, the PBM binding z-score in test [19] was 4.45; in test [20] it was 4.47.

With TCATATAGGTAAAAGGTGATAGTCGGTGTGGTAA, the PBM binding z-score in [1] turned out to be 1.41; in test [2], 1.28; in [3], 0.217; in test [4] it was 1.35; in [5], 0.351; in [6], 4.6. Also, the PBM binding z-score in [7] worked out at 8.06; in [8] it was 7.95; in test [9] it was 8.2; in test [10], 8.56; in test [11], 5.2; in test [12], 4.18. Besides, the PBM binding z-score in test [13] is 1.26; in test [14], 1.38; in test [15], 1.66; in test [16] it was 0.875; in [17] it was 0.988; in test [18], 1.84. The PBM binding z-score amounted to 1.85 in [19] and 1.17 in test [20].

With CCTACTAGGCCAAGGTCATTGATCAGTCAAAGCA, the PBM binding z-score amounted to 3.42 in test [1]; 3.71 in test [2]; 2.03 in [3]; 3.21 in test [4]; 0.097 in test [5]; 4.66 in test [6]. For the same sequence, the PBM binding z-score is 4.96 in test [7]; 4.59 in [8]; 2.19 in test [9]; 4.42 in [10]; 5.34 in [11]; 4.8 in [12]. Also, the PBM binding z-score came out at 0.0145 in [13]; 0.199 in test [14]; 1.67 in [15]; 3.52 in test [16]; 1.98 in test [17]; 3.68 in test [18]. In addition, the results for the PBM binding z-score in test [19] and in test [20] were 0.849 and 3.62, respectively.

Consider CCTAGTTGGTCGGGAGGTCACACACCGGATATGA, for which the PBM binding z-score in [1] is 3.79; in [2], 3.32; in [3], 2.67; in test [4], 3.48; in test [5], 1.04; in test [6], 3.89. Moreover, the PBM binding z-score in test [7] was 2.12; in [8], 2.73; in test [9], 0.776; in test [10], 2.07; in test [11], -0.134; in test [12], 1.89. The PBM binding z-score in test [13] was found to be 0.253; in test [14] it was 0.694; in test [15], 3.59; in test [16], 4.29; in [17] it was 2.4; in test [18], 4.55. Also, the values for the PBM binding z-score in [19] and in [20] were 2.58 and 3.47, respectively.

With GTTTACGGGTCAAAGGTTATAGCATGAATAGAAT, the PBM binding z-score in test [1] turned out to be 6.92; in [2], 5.94; in test [3], 0.633; in test [4], 6; in test [5] it was 0.401; in [6] it was 6.92. The PBM binding z-score in test [7] turned out to be 11.3; in test [8], 9.13; in test [9], 9.06; in [10], 10.1; in [11], 4.49; in [12], 6.3. In addition, the PBM binding z-score in [13] is 1.34; in test [14], 0.914; in test [15], 2.36; in [16], 6.4; in test [17] it was 0.568; in test [18], 8.19. Besides, the PBM binding z-score in test [19] was 0.857; in [20], 4.66.
